# High-throughput results (PubChem)
# Sampled rows, rich in hits. Any-hit rate of the full collection: about 11%.
# BAZ2B block: qHTS Assay for Inhibitors of BAZ2B; actives 4.4% (n = 360,000); AID 504333, 2011; Bromodomain adjacent to zinc finger domain protein 2B (Homo sapiens), Q9UIF8; Potency, µM (doses to about 114 µM), without a hit: at the highest dose activity change, negative = inhibition, hits mostly inhibitors; AlphaScreen BAZ2B-H3K14Ac peptide displacement; also: % is scaled to controls: 0 for no effect and ±100 for the full control effect; nearly all actives have a fitted effect of over 60% in size
#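 Complex of BAZ2B and biotin-H3K14Ac (50 nM apiece) forms over 30 min at RT, then faces library compounds up to 110 uM for another 30 min; AlphaScreen beads added, 20 min dark incubation, luminescence read.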
# JMJD2A Tudor inh: qHTS Assay for Inhibitors of JMJD2A-Tudor Domain; Lysine-specific demethylase 4A (Homo sapiens), O75164; AlphaScreen JMJD2A-Tudor / H3K4me3 peptide binding; Potency, µM (titrated, usually from 114 µM), without a hit: at the highest dose activity change, negative = inhibition, usual class: inhibitors; actives 4.4% (n = 390,000); AID 504339, 2011; also: % is scaled to controls: 0 for no effect and ±100 for the full control effect; nearly all actives have a fitted effect of over 50% in size
# HP1b chromo inh: HTS for Inhibitors of HP1-beta Chromodomain Interactions with Methylated Histone Tails. Chromobox protein homolog 1 (Homo sapiens), P83916. Potency, µM (doses to about 114 µM), for inactives: at the top dose activity change, negative = inhibition, usual class: inhibitors. actives 0.56% (n = 390,000). AID 540317, 2011. AlphaScreen HP1-beta / biotin-H3K9me3 peptide binding; also: nearly all actives have a fitted effect of over 70% in size
#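 Compound inhibition of the preformed complex between 50 nM HP1-beta and 50 nM biotinylated H3K9me3 peptide was read by AlphaScreen. Buffer was PBS pH 7.4 with 0.01% Tween-20. Incubations ran 30 min at room temperature, with 10 ug/mL donor/acceptor beads.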
# G9a block: qHTS Assay for Inhibitors of Histone Lysine Methyltransferase G9a; Histone-lysine N-methyltransferase EHMT2 (Homo sapiens), Q96KQ7; G9a H3K9 monomethylation, AlphaScreen, 2 h; Potency, µM (highest dose often 102 µM), without a hit: at the top dose activity, negative = inhibition, hits mostly inhibitors; actives 8.8% (n = 350,000); AID 504332, 2011; also: % is scaled to controls: 0 for no effect and ±100 for the full control effect; nearly all actives have a fitted effect of over 75% in size
#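 Enzyme 20 nM + cpd, 15 min RT; add b-H3K9 pep 500 nM / SAM 20 uM; 2 h RT; anti-H3K9me1 Ab 0.5 ug/mL + SA donor / anti-rabbit acceptor beads 20 ug/mL each, 10 min; AlphaScreen read.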
# PLK1 PBD block: qHTS for Inhibitors of PLK1-PDB (polo-like kinase 1 - polo-box domain): Primary Screen. Potency, µM, inactives show max response, negative = inhibition, actives largely listed as inhibitors. actives 2.8% (n = 360,000). Plk1 PBD binding of FITC phosphopeptide, fluorescence polarization. Serine/threonine-protein kinase PLK1 (Homo sapiens), P53350. AID 720504, 2013; also: series mostly up to about 57 µM; % is scaled to controls: 0 for no effect and ±100 for the full control effect; nearly all actives have a fitted effect of over 65% in size
# VDR inh: Inhibitors of the vitamin D receptor (VDR): qHTS | AID 504847, 2011 | VDR-SRC2-3 peptide fluorescence polarization, 2 h | actives 0.93% (n = 400,000) | Potency, µM, without a hit: max response, negative = inhibition, most hits filed as inhibitors; also: % is scaled to controls: 0 for no effect and ±100 for the full control effect
#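 Two reagent solutions held at 4 deg C in the dark were dispensed, compounds pinned at 23 nl, and the mixture incubated 2 h at room temperature. Read-out: fluorescence polarization of VDR–SRC2-3 peptide binding.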
# Active calls of the source: *; ? = inconclusive; . = not tested or not shown; ! = a repeat was not active; [ ] = another dose, or the depositor's remark. Calls follow the shape of the dose curve; as a rule, active = well fitted curve in the direction sought with a large enough effect; inconclusive = small, poorly fitted or top-dose-only effect, or another doubt; inactive = no such curve, though single readings can be large; an effect the other way counts as inactive or inconclusive. Potency is read from the fitted curve at half-maximal effect.
SMILES,BAZ2B block,JMJD2A Tudor inh,HP1b chromo inh,G9a block,PLK1 PBD block,VDR inh
CN1C(=O)S/C(=C/c2cccn2-c2cccc(C(=O)O)c2)C1=O,?,-27%,24%,-30%,-14%,-3%
CC(C)(C)C1CCC(=NNC(=O)C(=O)NCc2ccco2)CC1 (stereo not given),?,-15%,25%,20µM*,-13%,-1%
O=C1C2=C(Nc3ccccc3SC2c2ccc(C(F)(F)F)cc2)c2ccccc21 (stereo not given),.,28µM*,?,11µM*,.,-11%
CC1=C(C(=O)N2CCCCCC2)CC(CC(=O)NC(c2ccccc2)c2ccccc2)C(=O)N1CCC1=CCCCC1 (stereo not given),.,.,.,.,-6%,.
CCN(CC)C(=O)c1ccc2c(=O)n(CCOC)c(=S)[nH]c2c1,?,18µM*,39%,45µM*,0%,-18%
COc1cccc2cc(C(=O)N3CCN(C45CC6CC(CC(C6)C4)C5)CC3)c(=O)oc12,-3%,-18%[11.4 µM],-11%,?,27µM*,6%
Cc1cccc(C)c1NC(=O)CN(C)C(=O)c1ccc(N2C(=O)CCC2=O)cc1,11%,-11%,26%,?,-2%,0%
COc1ccc(NC2=C(C(C)=O)C(c3ccc(N(C)C)cc3)C(C(C)=O)C(C)(O)C2)cc1 (stereo not given),-3%,-23%,2%,20µM*,8%,-2%
COCCSc1ccccc1C(=O)Nc1nnc(COC)s1,-9%,-27%,-17%,?,27µM*,1%
Cc1ccccc1N1CCN(C2=NC(=O)/C(=C\c3cccs3)S2)CC1,-32%,-32%,4%,50µM*,-14%,3%
O=C(NCC1CCCCC1)c1cccc(S(=O)(=O)N2CCCC2)c1,3%,-3%,14%,-10%[12.7 µM],-10%,5%
COc1cccc(C(=O)NCC2(c3ccccc3)CCCC2)c1OC,5%,-2%,37%,27%,-4%,8%
CC(=O)c1cccc(NC(=O)C2C3C=CC(C3=C(c3ccccc3)c3ccccc3)C2C(=O)O)c1 (stereo not given),?,?,6%,50µM*,34µM*,-15%
CN(c1ccccc1)S(=O)(=O)c1cccc(C(=O)NCCc2ccc(O)c(O)c2)c1,-38%,13µM*,?,8.9µM*,-8%,10%
CC1CN(C2CCN(C(=O)c3ccccc3Cl)CC2)CC(C)O1 (stereo not given),?,35µM*,?,?,-4%,-11%
COc1ccc(C(=O)NC2CCSc3ccccc32)cc1F (stereo not given),2%,-4%,13%,-5%,-5%,?
Cc1ccc(S(=O)(=O)N(C)C[C@@H]2Oc3ccc(NC(=O)Cn4cnnn4)cc3C(=O)N([C@@H](C)CO)C[C@H]2C)cc1,.,-23%,25%,.,-12%,-2%
FC(F)(F)c1cnc(-c2cnc(-c3ccccn3)nc2)c(Cl)c1,?,-12%[11.4 µM],35%,50µM*,-10%,20%
Cc1ccc(-c2csc(NC(=O)/C=C/c3ccco3)c2C(=O)O)cc1,79µM*,?,26%,.,?,-23%
Nc1cc(S(=O)(=O)N2CCOCC2)ccc1N1CCOCC1,.,-11%,31%,.,-7%,-1%
Oc1[nH]c2ccccc2c1C=Nc1ccccc1,-8%,-15%,43%,?,-14%,-10%
Cc1nc(SCC(=O)Nc2ccc(Cl)cc2[N+](=O)[O-])nc(C)c1C,45µM*,?,?,11µM*,?,-21%
CCc1ccc(NC(=O)C2CCN(S(=O)(=O)c3c(C)noc3/C=C/c3cccs3)CC2)cc1,.,-5%,27%,7%[59 µM],.,-8%
CCCCC(=O)Nc1nnc(C2=COCCO2)o1,?,-2%,-1%,50µM*,-8%,4%
